The whole screen tested about 5,500 compounds, of which about 2,000 (36%) were called active. Roughly 18% stayed inconclusive and do not appear here. Rule as the data show it: active = normalized growth mostly below about 0.91 (no sharp cut-off); inconclusive = no clear call, values can overlap the other calls; inactive = mostly above about 0.92. The list shows a part of the results.
Assay: chemical genetic growth profiling, strain panel (AID 1159580);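 also: tested at 20 µM; growth read once vehicle control cultures reached saturation at 30 °C; 1 = growth at the plate median or of vehicle wells; lower values mean less growth of the strain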
Settings: S. cerevisiae deletion strains, growth OD

Measured: normalized growth

COc1cc(S(C)=O)ccc1-c1nc2ncccc2[nH]1 (stereo not drawn)
inactive: locus YAL013W, strain DEP1, hits give low values 1.01 | locus YAL021C, strain ccr4, hits give low values 0.936 | locus YAL026C, strain drs2, hits give low values 0.994 | locus YAL030W, strain snc1, hits give low values 0.976 | locus YBL061C, strain skt5, hits give low values 0.984 | locus YBR009C, strain hhf1, hits give low values 0.956 | locus YBR021W, strain FUR4, hits give low values 0.994 | locus YBR023C, strain chs3, hits give low values 0.98 | locus YBR171W, strain sec66, hits give low values 0.977 | locus YBR229C, strain ROT2, hits give low values 1.01 | locus YBR231C, strain swc5, hits give low values 1.01 | locus YBR279W, strain paf1, hits give low values 0.981 | locus YCL011C, strain gbp2, hits give low values 0.969 | locus YCL016C, strain dcc1, hits give low values 0.959 | locus YCL029C, strain bik1, hits give low values 0.985 | locus YCL061C, strain MRC1, hits give low values 0.984 | locus YCL069W, strain vba3, hits give low values 0.967 | locus YCR088W, strain abp1, hits give low values 0.981 | locus YDL005C, strain med2, hits give low values 0.966 | locus YDL035C, strain GPR1, hits give low values 1 | locus YDL040C, strain nat1, hits give low values 0.969 | locus YDL074C, strain BRE1, hits give low values 1.04 | locus YDL101C, strain DUN1, hits give low values 0.994 | locus YDL134C, strain PPH21, hits give low values 1.01 | locus YDL185W, strain tfp1, hits give low values 0.98 | locus YDL192W, strain arf1, hits give low values 0.985 | locus YDR001C, strain nth1, hits give low values 0.963 | locus YDR069C, strain doa4, hits give low values 0.958 | locus YDR101C, strain arx1, hits give low values 0.999 | locus YDR137W, strain rgp1, hits give low values 0.973 | locus YDR150W, strain NUM1, hits give low values 0.979 | locus YDR159W, strain sac3, hits give low values 0.96 | locus YDR162C, strain NBP2, hits give low values 1 | locus YDR195W, strain ref2 0.935 | locus YDR297W, strain sur2, hits give low values 0.974 | locus YDR318W, strain mcm21, hits give low values 0.997 | locus YDR334W, strain swr1, hits give low values 0.97 | locus YDR335W, strain msn5, hits give low values 0.96 | locus YDR388W, hits give low values 0.996 | locus YDR392W, strain spt3, hits give low values 0.848 | locus YDR502C, strain sam2, hits give low values 0.984 | locus YEL003W, strain gim4, hits give low values 0.98 | locus YEL037C, strain rad23, hits give low values 0.975 | locus YEL061C, strain CIN8 (second series), hits give low values 0.972 | locus YEL061C, strain CIN8, hits give low values 1 | locus YER015W, strain faa2, hits give low values 0.982 | locus YER016W, strain bim1, hits give low values 0.978 | locus YER110C, hits give low values 0.992 | locus YER111C, strain swi4, hits give low values 0.972 | locus YER155C, strain BEM2 (second series), hits give low values 0.994 | locus YER155C, strain BEM2, hits give low values 0.978 | locus YER167W, strain BCK2, hits give low values 1.01 | locus YFR010W, strain ubp6, hits give low values 0.974 | locus YGL078C, strain dbp3, hits give low values 0.993 | locus YGL086W, strain mad1, hits give low values 0.995 | locus YGL167C, strain pmr1, hits give low values 0.941 | locus YGL173C, strain kem1, hits give low values 0.99 | locus YGL227W, strain vid30, hits give low values 0.982 | locus YGL240W, strain doc1, hits give low values 0.999 | locus YGL248W, strain PDE1, hits give low values 0.995 | locus YGL253W, strain hxk2, hits give low values 0.987 | locus YGR078C, strain PAC10, hits give low values 1.02 | locus YGR135W, strain pre9, hits give low values 0.983 | locus YGR229C, strain SMI1, hits give low values 1.02 | locus YGR252W, strain gcn5, hits give low values 1.01 | locus YHR013C, strain ard1, hits give low values 0.929 | locus YHR027C, strain rpn1, hits give low values 0.97 | locus YHR030C, strain SLT2, hits give low values 0.984 | locus YHR079C, strain IRE1 (second series), hits give low values 0.997 | locus YHR094C, strain hxt1, hits give low values 0.99 | locus YHR129C, strain ARP1, hits give low values 1 | locus YHR142W, strain chs7, hits give low values 0.943 | locus YHR200W, strain rpn10, hits give low values 0.991 | locus YIL066C, strain RNR3, hits give low values 0.995 | locus YIL073C, strain SPO22, hits give low values 0.943 | locus YIL125W, strain kgd1, hits give low values 0.999 | locus YIR030C, strain dcg1, hits give low values 0.988 | locus YJL092W, strain hpr5, hits give low values 0.98 | locus YJL095W, strain BCK1 (second series), hits give low values 0.972 | locus YJL095W, strain BCK1, hits give low values 1.03 | locus YJL115W, strain asf1, hits give low values 0.972 | locus YJL129C, strain trk1, hits give low values 0.966 | locus YJL134W, strain LCB3, hits give low values 1.01 | locus YJL154C, strain vps35, hits give low values 0.972 | locus YJL164C, strain tpk1, hits give low values 0.941 | locus YJL166W, strain qcr8, hits give low values 0.984 | locus YJL168C, strain set2, hits give low values 1 | locus YJL187C, strain SWE1 (second series), hits give low values 0.989
